# Source: PubChem BioAssay AID1850 (Southern Research Specialized Biocontainment Screening …, 2009)
# “And” between values parts separate entries of the source, which are not always exact repeats. Equal values may be shown once. Screen size: about 310,000 compounds; about 1,000 (0.32%) were called active. The list is a sample of the results. Potency and affinity values are given separately. A number with no mark means an inactive call. The rule behind the calls is not given here.
# Experiment: PhoP regulon inhibitors, Salmonella typhi PhoP promoter GFP reporter, confirmatory (AID 1850);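 note: 0% = induced wells with vehicle and 100% = uninduced wells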
# Conditions: fluorescence, 4 h, at 50 µM, hits give high values
row,Structure (SMILES),inhibition
1,C[N+](C)(C)CC/C=C1/c2ccccc2CSc2ccccc21,-7.79%
2,CC[N+](C)(C)CC/C=C1/c2ccccc2Sc2ccc(Cl)cc21,5.02%
3,OCCN1CCN(CC/C=C2/c3ccccc3Sc3ccc(C(F)(F)F)cc32)CC1,-0.41%
4,CN1CCN(CCC=C2c3ccccc3Sc3ccc(S(=O)(=O)N(C)C)cc32)CC1,-2.21%
5,OCCN1CCN(CC/C=C2/c3ccccc3Sc3ccc(Cl)cc32)CC1,5.06%
6,CN1CCN(CC/C=C2/c3ccccc3Sc3ccc(S(=O)(=O)N(C)C)cc32)CC1,3.38%
7,O=C1[C@@H]2Cc3c([nH]c4ccccc34)C(c3ccc(Cl)cc3)N2C(=O)CN1CCO (stereo partly specified),3.36%
8,CC(=O)NC(=S)Nc1ccccc1N1CCCCC1,-7.09%
9,COc1ccc(-c2nnc(-c3ccccc3O)o2)cc1,3.32%
10,CCC(C(=O)N1CCCCCC1)n1nc(C)n2c(cc3occc32)c1=O (stereo unspecified),-32.5%
11,CS(=O)(=O)N(CC(=O)Nc1ccccc1C(=O)NCc1ccco1)c1ccc2c(c1)OCCO2,-8.68%
12,Cc1c(C(=O)N2CCOCC2)sc2ncn(CC(=O)N3CCC(C)CC3)c(=O)c12,0.7%
13,Clc1ccc(COC(Cn2ccnc2)c2ccc(Cl)cc2Cl)cc1 (stereo unspecified),-0.54%
14,Clc1ccc(COC(Cn2ccnc2)c2ccc(Cl)cc2Cl)c(Cl)c1 (stereo unspecified),-1.14% and 1.85%
15,Cn1ccsc1=NC(=O)c1ccc(S(=O)(=O)C(F)F)cc1,2.31%
16,CCOc1ccccc1-c1nc(-c2ccc(NC(=O)Cc3ccccc3OC)cc2)no1,1.73% and -10.4%
17,O=C(C[n+]1ccn(-c2ccccc2)c1)c1ccc([N+](=O)[O-])cc1,4.4%
18,O=C(Cn1c[n+](CC(=O)c2ccc([N+](=O)[O-])cc2)cn1)c1ccc([N+](=O)[O-])cc1,7.72% and 18.6%
19,O=C(Cn1cc[n+](CC(=O)c2ccccc2)c1)c1ccccc1,18.8%
20,C[n+]1ccn(CC(=O)c2ccc(Cl)cc2)c1,-7.58%
21,O=c1c(/C=N\NS(=O)(=O)c2ccccc2)coc2ccc(Cl)cc12,-7.39%
22,C/C(=C\c1ccccc1)CN1CCN(C(C)C)C(CCO)C1 (stereo unspecified),-0.3%
23,CC1=CC(c2ccccc2)n2ncnc2N1 (stereo unspecified),3.87%
24,COC/C=C/C1=CC2=CC(=O)C(C)(OC(=O)c3cnc4ccccc4n3)C(=O)C2=CN1CCc1ccccn1 (stereo unspecified),0.66%
25,CCN(CCNCC(O)COCc1ccc(Cl)cc1)c1cccc(C)c1 (stereo unspecified),-1.24%
26,CC(C)c1ccccc1OCC(O)CN(CC(O)COc1cccc2ccccc12)C(C)C (stereo unspecified),-6.27%

row,Structure (SMILES),inhibition
1,Cc1c(Cl)cccc1NC(CC(=O)c1ccccc1)C(=O)OCC(=O)c1cccs1 (stereo unspecified),-2.54%
2,Cc1cccc(NC(=O)Nc2ccc(S(N)(=O)=O)cc2)c1,-0.31%
3,Cc1ccc(S(=O)(=O)NNC(=O)C(=O)NNS(=O)(=O)c2ccc(C)cc2)cc1,-7.52%
4,Cc1ccc(S(=O)(=O)NNC2=NS(=O)(=O)c3ccccc32)c(C)c1,0.74%
5,Cc1ccc(S(=O)(=O)NNc2ccccc2)cc1,32.1%
6,CC(=O)Nc1ccc(S(=O)(=O)NNC(=O)COc2cccc(C)c2)cc1,9.44%
7,Cc1ccc(S(=O)(=O)NNC(=O)Nc2cccc(F)c2)c(C)c1,-7.92%
8,CCOC(=O)N1CCN(Cc2nc3cc(NC(=O)c4cccs4)ccc3n2C)CC1,-16.8%
9,COc1cc(CNn2cn[nH]c2=S)ccc1OCC(=O)NC(C)(C)C,-5.11%
10,CC(=O)N1CN2CN(C(C)=O)CC(C(=O)c3ccc([N+](=O)[O-])cc3)(C2)C1,5.88%
11,CCOC(=O)c1ccccc1NC(=O)CSc1nc2ccccc2n1CC(=O)N1CCCC1,-7.2%
12,CN(C)c1ccc(/C=C/c2nc3ccccc3s2)cc1,-9.15%
13,Cc1nc2ccc(C(=O)Nc3ccc(N(C)C)cc3)cc2s1,-5.67%
14,CC(C)CNC(=O)C(=O)NCCCN1CCOCC1,3.18%
15,CCOc1ccc(N2C(=O)CC(NCCc3c[nH]c4ccccc34)C2=O)cc1 (stereo unspecified),6.97%
16,CCOc1ccc(NC(=O)CSc2nc3ccccc3nc2N2CC(C)OC(C)C2)cc1 (stereo unspecified),-3.96%
17,COc1ccc(CNC(=O)C2CCN(S(=O)(=O)c3ccc4c(c3)CC(C)N4C(C)=O)CC2)cc1 (stereo unspecified),1.71%
18,COc1cccc2sc(N(CCCN(C)C)C(=O)COc3ccc(Cl)cc3)nc12,-1.1%
19,CN(C)CCCN(C(=O)CCc1ccccc1)c1nc2ccc(Cl)cc2s1,0.73%
20,CN(C)CCCN(C(=O)COc1ccccc1)c1nc2ccc(F)cc2s1,-2.75%
21,CN(C)CCCN(C(=O)COc1ccc(Cl)cc1)c1nc2c(F)cccc2s1,8.92%
22,CN(C)CCCN(C(=O)COc1ccc(Cl)cc1)c1nc2ccc(F)cc2s1,14%
23,Cc1ccc2nc(N(CCCN(C)C)C(=O)CCc3ccccc3)sc2c1,-4.72%
24,CN(C)CCCN(C(=O)CCc1ccccc1)c1nc2ccc(F)cc2s1,1.04%
25,Cc1ccc2nc(N(CCCN(C)C)C(=O)COc3ccc(Cl)cc3)sc2c1,6.88%
